Test results: PubChem BioAssay (Tox21)
Results filed as inconclusive are left out. Active and inactive are the calls of the source. Unless noted, the call rests on the fitted dose curve; in most records, active means well fitted curve in the direction sought with a large enough effect in the repeat runs; inconclusive means weak or mixed curves; inactive means no such curve, though single readings can be large; an effect the other way counts as inactive or inconclusive.

Experiments:
[1] = qHTS RealTime-Glo MT Cell Viability Assay in HEK293 cells - 24 hour (AID 1224886); further: top concentration of the series differs between compounds; nearly all actives have a fitted effect of over 50% in size
Summary of the method: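 Assay medium contained NanoLuc luciferase plus cell-permeant prosubstrate, added with HEK293 cells at 600 cells/well. After 5 h at 37 C/5% CO2 compounds were added; plates stayed at 37 C for 40 h with serial luminescence reads.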

[2] = qHTS RealTime-Glo MT Cell Viability Assay in HEK293 cells - 8 hour (AID 1224887); further: top concentration of the series differs between compounds; nearly all actives have a fitted effect of over 50% in size
Summary of the method: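 Luminescence, which tracks viable cell number through reduction of the prosubstrate to a NanoLuc substrate, was read over continuous 37 C culture. Cells (600/well) were premixed with reagent and rested 5 h before 23 nL of compound in DMSO was pinned.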

[3] = A CellTox Green Cytotoxicity Assay to monitor cytotoxicity in HEK293 cells - 16 hour (AID 1224888); further: nearly all actives have a fitted effect of over 35% in size
Summary of the method: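 Fluorescence from a DNA-binding dye excluded by viable cells was measured repeatedly in the same HEK293 wells (600 cells/well) during continuous compound exposure at 37 C. Each assay gives one read point: 0, 8, 16, 24, 32 or 40 h.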

[4] = qHTS RealTime-Glo MT Cell Viability Assay in HepG2 cells - 0 hour (AID 1224889); further: nearly all actives have a fitted effect of over 50% in size
Summary of the method: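 qHTS, HepG2, 600 cells/well, RealTime-Glo (NanoLuc + prosubstrate) added with cells; 5 h preincubation; DMSO compound addition; 37 C; luminescence at 0/8/16/24/32/40 h.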

[5] = A CellTox Green Cytotoxicity Assay to monitor cytotoxicity in HepG2 cells - 8 hour (AID 1224890); further: nearly all actives have a fitted effect of over 45% in size
Summary of the method: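 Real-time cytotoxicity: fluorescence of a cell-impermeant cyanine dye binding DNA of dead HepG2 cells, measured repeatedly (0–40 h) during compound exposure at 37 C. Cells seeded 600/well with reagent, dosed after 5 h.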

[6] = qHTS assay to identify small molecule antagonists of the estrogen receptor alpha (ER-alpha) signaling pathway using the BG1 cell line in the presence of 0.1 nM 17-beta-estradiol - cell viability counter screen (AID 1259241); further: nearly all actives have a fitted effect of over 40% in size
Summary of the method: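 VM7Luc4E2, 4,000 cells/well, phenol red-free medium + 10% charcoal-stripped FBS; 24 hr plating; cpd + 0.1 nM E2 final, 22 hr 37C/5% CO2; CellTiter-Fluor 30 min, fluorescence.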

[7] = qHTS assay to identify small molecule antagonists of the androgen receptor (AR) signaling pathway using the MDA cell line in the presence of 0.5 nM R1881 - cell viability counter screen (AID 1259242); further: nearly all actives have a fitted effect of over 45% in size
Summary of the method: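 Live-cell protease activity was measured by CellTiter-Fluor fluorescence after 30 min. Before that, MDA-kb2 MMTV-luciferase cells had 16 hr at 37C without CO2, exposed to test compounds and 0.5 nM R1881 final.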

[8] = qHTS assay to identify small molecule HDAC inhibitors (AID 1259364); further: top concentration of the series differs between compounds; nearly all actives have a fitted effect of over 45% in size
Summary of the method: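 Luminescence read after 30 min room-temperature HDAC-Glo incubation measures cellular class I/II HDAC activity. Compounds were applied for 2 hr at 37 C to HCT-116 wild-type cells seeded the day before.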

[9] = qHTS assay to identify small molecule agonists of the sonic hedgehog signaling (Shh) pathway - cell viability counter screen (AID 1259366); further: nearly all actives have a fitted effect of over 50% in size
Summary of the method: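 Cytotoxicity counter screen run in the same wells as the Shh reporter assay. NIH/3T3 cells carrying a Gli1 response element–driven luciferase were treated with DMSO-dissolved compounds for 24hr, and live-cell protease activity was measured with CellTiter-Fluor.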

[10] = qHTS assay to identify small molecule antagonists of the sonic hedgehog signaling (Shh) pathway - cell viability counter screen (AID 1259367); further: nearly all actives have a fitted effect of over 55% in size
Summary of the method: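 Viability was read by CellTiter-Fluor fluorescence in the same wells, reagent added 23 hr into compound treatment and incubated 1 hr at 37C. The 3T3 Gli1-Luc reporter cells (2,000/well) received conditioned medium after compound and ran 24 hr.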

[11] = qHTS assay to identify small molecule antagonists of the sonic hedgehog signaling (Shh) pathway (AID 1259369; calls by dose curve; further: nearly all actives have a fitted effect of over 45% in size)
Summary of the method: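 Antagonist mode: compound added to 3T3 Gli1-Luc cells followed by conditioned-medium stimulation, 24 h at 37 C, 5% CO2. Inhibition taken as loss of Gli1-driven luciferase luminescence.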

[12] = qHTS assay to identify small molecule agonists of the androgen receptor (AR) signaling pathway in the presence of an antagonist - cell viability counter screen (AID 1259379);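 further: MDA-kb2 human breast cancer cells carrying an MMTV luciferase reporter; series mostly up to about 92 µM; nearly all actives have a fitted effect of over 25% in size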
Summary of the method: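 Cytotoxicity counter-screen run in the same wells as the nilutamide-challenged (3.0 µM final) AR agonist assay in MDA-kb2 cells. Compounds tested at 15 concentrations for 16 h, 37 °C without CO2; CellTiter-Fluor fluorescence read.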

[13] = qHTS assay to identify small molecule agonists of the estrogen receptor beta (ER-beta) signaling pathway - cell viability counter screen (AID 1259380); further: nearly all actives have a fitted effect of over 30% in size
Summary of the method: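 Cell viability counter screen: CellTiter-Glo luminescence (30 min, room temperature) measured in the same wells as the beta-lactamase readout, after 16 hr compound exposure at 37C of ER-beta-bla HEK293T cells in 2% charcoal-stripped FBS medium.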

[14] = target: Estrogen receptor (Homo sapiens) (UniProt P03372); experiment: qHTS assay to identify small molecule antagonists of the estrogen receptor alpha (ER-alpha) signaling pathway using the BG1 cell line in the presence of 0.1 nM 17-beta-estradiol (AID 1259244); further: nearly all actives have a fitted effect of over 50% in size
Sequence of Estrogen receptor (Homo sapiens) (P03372 whole entry, looked up): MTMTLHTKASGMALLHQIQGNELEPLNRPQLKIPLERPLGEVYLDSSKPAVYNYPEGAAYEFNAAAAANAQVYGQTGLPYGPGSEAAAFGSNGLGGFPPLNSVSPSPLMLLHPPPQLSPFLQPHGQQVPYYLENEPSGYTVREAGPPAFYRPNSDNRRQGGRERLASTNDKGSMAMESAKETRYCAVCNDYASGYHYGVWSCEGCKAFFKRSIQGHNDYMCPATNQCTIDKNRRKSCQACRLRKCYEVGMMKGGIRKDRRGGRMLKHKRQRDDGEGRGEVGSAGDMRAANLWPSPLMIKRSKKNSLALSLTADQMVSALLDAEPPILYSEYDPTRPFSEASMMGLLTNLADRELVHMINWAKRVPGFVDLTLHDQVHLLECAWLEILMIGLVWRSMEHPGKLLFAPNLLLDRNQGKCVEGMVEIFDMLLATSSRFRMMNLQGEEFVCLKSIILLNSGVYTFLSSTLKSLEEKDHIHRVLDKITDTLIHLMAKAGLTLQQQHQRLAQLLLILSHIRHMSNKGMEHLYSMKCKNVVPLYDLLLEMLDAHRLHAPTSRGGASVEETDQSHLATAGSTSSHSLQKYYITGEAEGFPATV
Summary of the method: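 Luciferase luminescence (ONE-Glo, 30 min at room temperature) was read after 22 hr at 37C exposure to compounds plus 17beta-estradiol at 0.1 nM final. Cells were VM7Luc4E2 with endogenous ER-alpha and an ERE-driven luciferase, pre-cultured 5 days in hormone-depleted medium.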

[15] = qHTS assay to identify small molecule agonists of the sonic hedgehog signaling (Shh) pathway (AID 1259368; calls by dose curve;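 further: NIH/3T3-derived 3T3Gli1-Luc cells carrying a stable Gli1-driven firefly luciferase reporter; series mostly up to about 92 µM; nearly all actives have a fitted effect of over 15% in size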)
Summary of the method: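 Luminescence was read after 30 min at room temperature with luciferase reagent. Before that, 3T3Gli1-Luc cells (NIH/3T3 clone, stable Gli1-Luc reporter; 2,000/well) were exposed to compounds for 24 hr at 37C, 5% CO2, compounds being added 4 hr post-plating.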

[16] = qHTS assay to identify small molecule HDAC inhibitors - cell viability counter screen (AID 1259365)
Summary of the method: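 Luminescence from CellTiter-Glo, developed 30min at room temperature, reports viability of wild-type HCT-116 cells treated 2hr with compounds at 37 C and 5% CO2 after overnight plating.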

[17] = target: Estrogen receptor beta (Homo sapiens) (UniProt Q92731); experiment: qHTS assay to identify small molecule agonists of the estrogen receptor beta (ER-beta) signaling pathway (AID 1259377; active means well fitted activation curve with a large enough effect in the signal ratio in the repeat runs, not every such curve was filed as active; the % refers to the signal ratio)
Sequence of Estrogen receptor beta (Homo sapiens) (Q92731 whole entry, looked up): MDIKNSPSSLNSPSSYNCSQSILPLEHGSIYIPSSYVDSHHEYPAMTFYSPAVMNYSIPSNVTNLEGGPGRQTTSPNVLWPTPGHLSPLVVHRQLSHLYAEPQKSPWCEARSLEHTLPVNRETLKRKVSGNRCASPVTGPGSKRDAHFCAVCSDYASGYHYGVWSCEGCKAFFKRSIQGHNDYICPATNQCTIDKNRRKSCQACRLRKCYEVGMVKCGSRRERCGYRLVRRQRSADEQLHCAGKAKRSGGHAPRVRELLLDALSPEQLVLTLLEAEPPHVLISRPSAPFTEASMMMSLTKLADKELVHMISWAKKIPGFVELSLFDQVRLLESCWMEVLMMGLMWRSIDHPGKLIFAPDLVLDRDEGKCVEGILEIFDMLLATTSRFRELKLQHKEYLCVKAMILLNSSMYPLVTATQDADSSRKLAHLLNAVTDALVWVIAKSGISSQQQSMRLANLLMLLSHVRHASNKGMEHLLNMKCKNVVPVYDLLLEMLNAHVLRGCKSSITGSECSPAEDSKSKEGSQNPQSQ
Summary of the method: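 HEK293T ER-beta-UAS-bla; 2% charcoal-stripped FBS; cells pre-incubated 6 hr, compound 16 hr, 37C/5% CO2; LiveBLAzer B/G FRET substrate 2 h RT; fluorescence intensity read.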

[18] = target: Estrogen receptor beta (Homo sapiens) (UniProt Q92731); experiment: qHTS assay to identify small molecule antagonists of the estrogen receptor beta (ER-beta) signaling pathway (AID 1259378; active means well fitted inhibition curve with a large enough effect in the signal ratio in the repeat runs, not every such curve was filed as active; the % refers to the signal ratio)
Summary of the method: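 Antagonist mode: compounds added to beta-lactamase reporter HEK293T ER-beta-UAS cells stimulated with E2 (1nM final), 16 hr at 37C. LiveBLAzer B/G FRET substrate, 2 hours room temperature, fluorescence read-out.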

Measured: Potency

CC(C)CCOC(=O)c1ccccc1
not listed: [14] | [15] | [16] | [17] | [18]
inactive: all other assays above

CCCCCCC1(C)CCC(=O)O1 (stereo unspecified)
not listed: [16] | [17] | [18]
inactive: all other assays above

C=CCN1C[C@H](C(=O)N(CCCN(C)C)C(=O)NCC)C[C@@H]2c3cccc4[nH]cc(c34)C[C@H]21
not listed: [9] | [12] | [17] | [18]
inactive: all other assays above

COC(=O)/C=C\C(=O)O
not listed: [8] | [15] | [17] | [18]
inactive: all other assays above

Cc1cc(C)c(C(=O)O)c(C)c1
not listed: [7]
inactive: all other assays above

Cc1ccc2c(c1)C(=O)c1ccccc1C2=O
not listed: [7] | [8] | [13] | [17]
inactive: all other assays above

C/C(CC(C)C)=N\O
not listed: [8] | [15] | [18]
inactive: all other assays above

CC(=O)O[Si](C)(OC(C)=O)OC(C)=O
not listed: [9] | [14] | [15] | [16]
inactive: all other assays above

CNCCS(=O)(=O)O
not listed: [14] | [17] | [18]
inactive: all other assays above
